Source: PubChem
HCMV antiviral = qHTS Assay for inhibitors of the human cytomegalovirus (HCMV). 410,000 tested, 4.5% active. AID 1259415, 2018. activity change, negative = inhibition, % at 57.5 µM. HFF cells, HCMV-luciferase reporter, 72 h; hits give low values; in the data active means activity change below about -60%; inconclusive means no clear call, values can overlap the other calls; inactive means above about -39%; further: on the % scale 0 is the no-effect control and ±100 the full control effect
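HFF cells seeded 16 h at 37C, treated with compounds, infected with luciferase-reporter HCMV at MOI 1 PFU/cell; luciferase read at 72 h post infection, normalized to buffer-only and Salinomycin controls.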
SARS PLpro yeast = qHTS of Yeast-based Assay for SARS-CoV PLP. S. cerevisiae expressing SARS-CoV PLpro, growth rescue. Potency, µM (doses to about 32.9 µM), without a hit: at the top dose activity, positive = growth rescue, actives largely listed as activators. 330,000 tested, 0.19% active; calls by dose curve; further: potency means the concentration at half of the fitted maximal effect; 0% is about no effect; nearly all actives have a fitted effect of over 55% in size
LASV entry inh = qHTS for Inhibitors of binding or entry into cells for Lassa Virus. Lassa virus pseudotype entry inhibition, cell reporter. Potency, µM (series often up to 37.9 µM), inactives show top-dose activity change, negative = inhibition, actives largely listed as inhibitors. AID 540256, 2011. 300,000 tested, 1.2% active; calls by dose curve; tested in HEK293 cells; further: potency means the concentration at half of the fitted maximal effect; on the % scale 0 is the no-effect control and ±100 the full control effect; nearly all actives have a fitted effect of over 50% in size
HCV inhibitor = qHTS Assay for Inhibitors of Hepatitis C Virus (HCV) | AID 651820, 2012 | Potency, µM (series often up to 41.8 µM), for the others: top-dose activity change, negative = inhibition, hits mostly inhibitors | 340,000 tested, 3.4% active | Huh7.5.1 HCVcc-Cre infection, luciferase reporter, 44 h; active means well fitted inhibition curve with a large enough effect; inconclusive means small, poorly fitted or top-dose-only effect, or another doubt; inactive means no such curve, though single readings can be large or run the other way; further: potency means the concentration at half of the fitted maximal effect; on the % scale 0 is the no-effect control and ±100 the full control effect
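Cells seeded at 1,000/well and cultured 4 h, then compounds added followed by HCVcc-Cre virus (~0.5 moi). After 44 h further culture, luciferase substrate was added, plates held 15 min at room temperature, and luminescence read for 15 sec.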
FMDV antiviral = High Throughput Screening for Foot and Mouth Disease Virus Antivirals; 410,000 tested, 1.2% active; FMDV antiviral cell-based qHTS; AID 1159524, 2015; Potency, µM (doses to about 57.9 µM), for inactives: top-dose activity change, negative = inhibition, most hits filed as inhibitors; calls by dose curve; tested in HEK293T cells; further: read-out not given here; potency means the concentration at half of the fitted maximal effect; on the % scale 0 is the no-effect control and ±100 the full control effect; nearly all actives have a fitted effect of over 45% in size
Marburg entry inh = qHTS for inhibitors of binding or entry into cells for Marburg Virus; 300,000 tested, 1.8% active; Marburg virus pseudotyped entry inhibition, cell reporter; Potency, µM (titrated, usually from 37.8 µM), without a hit: top-dose activity change, negative = inhibition, usual class: inhibitors; AID 540276, 2011; calls by dose curve; tested in HEK293 cells; further: potency means the concentration at half of the fitted maximal effect; on the % scale 0 is the no-effect control and ±100 the full control effect
* hit, by the source's call; ? = inconclusive; . = no result shown; + = active, no number; ! = not active in a repeat; [ ] = dose if it differs, or a comment. A selection: hits, their analogues and other compounds. The true share with any hit is near 8%.

SMILES	HCMV antiviral	SARS PLpro yeast	LASV entry inh	HCV inhibitor	FMDV antiviral	Marburg entry inh
O=C(NC1CCCCC1)N(Cc1cc2cc3c(cc2[nH]c1=O)OCCO3)C1CCCCC1	-80*	7%	11%	11µM*	-3%	?
CC(=O)c1cccc(NC(=O)c2ccc(N(Cc3ccc(C)cc3)S(C)(=O)=O)cc2)c1	-7	8%	?	13µM*	?	?
O=C(NCCc1ccccc1)O[C@H]1CC[C@@]23CCCN2C(=O)CCC[C@H]3[C@H]1Cc1ccccc1	-3	.	.	.	.	.
OCc1ccnc2c(O)cccc12	2	13%	4.1µM*	?	-12%	?
O=C(CCN1C(=O)S/C(=C\c2ccc(Cl)cc2)C1=O)Nc1ccc(C(=O)O)cc1	23	5%	-2%	18%	-5%	-3%
N#Cc1nc(Nc2cccc(Cl)c2)c2ncn(C3CCCC3)c2n1	-87*	1%	.	.	-57%	.
COc1cccc(NC(=O)N2CCc3nc(Nc4cc(Cl)cc(Cl)c4)ncc3C2)c1	-67*	.	.	.	-23%	.
Cc1ccc(NC(=O)CSc2nc(=O)n(Cc3ccccn3)c3c2CCC3)cc1F	-36	.	-8%[46.1 µM]	.	-24%	.
O=C(O)C1=CC(O)[C@@H](O)C(O)C1 (stereo partly specified)	.	.	.	.	-4%	.
COc1ccccc1NC(=O)N1CCN(c2ccc3nnc(-c4ccc(F)cc4)n3n2)CC1	-76*!	1%	-1%	-19%	-30%	?
Cc1cc(C(=O)CSc2nnnn2-c2ccccc2)c(C)n1-c1ccc2c(c1)OCO2	-3	7%	6.5µM*	?	-26%	?
O=C(O)P(=O)(O)O	.	.	.	.	10%	.
CCCCCC(=O)Nc1ccc(N2CCN(CC)CC2)c(Cl)c1	60	10%	-1%	22µM*	?	2%
CN1C(=O)c2ccccc2N(C)C1c1ccc2c(c1)OCO2 (stereo unspecified)	-8	9%	3%	-10%	0%	-3%
CC(C)CC(COCc1cccc(Cl)c1)N1CCN(C(=O)c2ccc(C(F)(F)F)cc2)CCC1=O (stereo unspecified)	32	-17%	10µM*	5%	?	?
O=C(CSc1ccc(Cl)cc1)Nc1cccc(-c2nc3ncccc3o2)c1	-18	-1%	?	9%	14µM*	?
COc1cccc2c1C1(CCCCC1)CC2NC(=O)C(F)(F)F (stereo unspecified)	.	.	.	.	.	-15%[14.2 µM]
O=C(NCCc1c[nH]c2ccccc12)C(=O)NCC1OCCCN1S(=O)(=O)c1ccc(F)cc1 (stereo unspecified)	?	29%	?	?	?	-35%
COc1ccccc1NC(=O)C(Cc1ccccc1)NS(=O)(=O)c1ccc2c(c1)CCN2C(C)=O (stereo unspecified)	-2	.	-8%[46.1 µM]	.	27%	1%[46.1 µM]
COc1ccc(N2CCN(c3nc4cc(C)ccc4cc3C=O)CC2)cc1	-25	1%	-12%	11µM*	-19%	-19%[46.1 µM]
CS(=O)(=O)c1ccc(C(=O)Nc2cccc(-c3nc4ccccc4[nH]3)c2)cc1	27	11%	.	?	?	.
O=C1CCC[C@H]2[C@@H](Cc3ccccc3)[C@@H](NS(=O)(=O)Cc3ccccc3)CC[C@]23CCCN13	-17	.	.	.	.	.
CCN(CC)c1ccc(/C=N/NC(=S)NCc2ccccc2)c(O)c1	-63*	10µM*	?	-28%	-34%	?
O=C(C[n+]1cc(-c2ccccc2)n2c1CCCCC2)c1ccc(Cl)cc1	5	-22%	-28%[46.1 µM]	-19%	-8%	-11%[46.1 µM]
Cc1[nH]c2ccccc2c1/C=N/Nc1ccc([N+](=O)[O-])cc1	-30	-57%	21%	2µM*	17%	-19%
SMILES	HCMV antiviral	SARS PLpro yeast	LASV entry inh	HCV inhibitor	FMDV antiviral	Marburg entry inh
Cc1c(C(=O)NCc2ccc(OC(C)C)cc2)sc2ncnc(N(C)C3CCCCC3)c12	-3	.	-13%[46.1 µM]	.	-25%	.
Cc1ccc(NC(=O)c2ccc3nccnc3c2)c(C)c1	-68*	-2%	2%[46.1 µM]	-24%	21%	?
COc1ccc(-c2cc(C(F)(F)F)n3nc(C(=O)N4CCCCC4)cc3n2)cc1	?	-7%	-27%	11µM*	.	?
Cc1ccc(N(CC(=O)Nc2ccccc2-c2ccccc2)S(=O)(=O)c2ccccc2)cc1	-70*	14%	?	10µM*	-10%	?
COc1ccc(CN(C)C(=O)C2CCN(C(=O)Nc3ccccc3)CC2)cc1	-13	-2%	-13%	-3%	-19%	?
COc1ccc2c([N+](=O)[O-])c(C)[nH]c2c1	-15	.	.	.	.	.
C/C(=N\Nc1nc2ccccc2nc1C)c1ccccc1O	-32	-2%	-15%	-16%	3%	4%[46.1 µM]
COc1ccccc1Nc1ncnc2ccccc12	26	-3%	?	-20%	10%	-5%
CCN(C(=O)c1cc(S(=O)(=O)N2CCCCC2)c[nH]1)c1ccc(OC)cc1	-67*	2%	8%[46.1 µM]	-19%	-20%	.
O=C(N/N=C/c1ccc(Cl)cc1Cl)c1ccc2nc[nH]c2c1	-15	9%	.	14%	28%	.
COc1ccccc1CNC(=O)C1CCCN(c2nn3cc(-c4ccc(F)cc4)nc3s2)C1 (stereo unspecified)	?	.	17%[46.1 µM]	.	-28%	.
COc1cc(OC)cc(-n2nnc(-c3nc(-c4ccccc4Cl)no3)c2N)c1	23	.	11%[46.1 µM]	.	35%	.
O=C(COc1ccccc1[N+](=O)[O-])N1CCC(Cc2ccccc2)CC1	-21	-7%	-1%	7%	-26%	-26%[46.1 µM]
O=C(NCCc1nnc2n1CCN(Cc1ccc3c(c1)CCO3)CC2)c1ccco1	.	.	.	.	1%	.
O=C(Nc1ccc2c(c1)OCCO2)c1ccc(Br)cc1	17	-3%	?	?	2%	4µM*
C#CCn1cc(/C=N/Nc2nc3ccccc3[nH]2)c2ccccc21	-69*	17%	?	?	-16%	?
CC(=O)CCc1oc2c([N+](=O)[O-])cccc2c1-c1ccc(C)o1	31	-5%	.	13µM*	-26%	.
Cc1ccc(C)c(N/C(N)=N/c2nc(C)cc(C)n2)c1	-21	5%	-14%	?	?	?
CCOc1ccc(-c2nc(CCl)cs2)cc1	3	-1%	.	11%	-17%	.
CCSc1nnc(-c2cccc(S(=O)(=O)N(C)C)c2)n1-c1cc(OC)ccc1OC	20	1%	?	?	-12%	-8%
